# According to PubChem BioAssay (EPA / NIEHS):
# The source made the active and inactive calls. The calls were made as follows: active = hit-call score of the fitted dose curve at least 0.9, where 1 is the maximum; inactive = score below 0.9.
# Legend:
# [1] = molecular target: Transcription factor E2F1 (Homo sapiens) (UniProt Q01094); assay: ATG_E2F_CIS: Attagene CIS-FACTORIAL HepG2 Assay for human E2F Transcription Factor 1 (AID 2282935); conditions: HepG2 Attagene cis-reporter, E2F reporter RNA transcripts; actives raise or lower the signal
# How it was run: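 Measures reporter transcript levels via RT-PCR with capillary electrophoresis detection in HepG2 cells harboring cis-regulated reporter units; 24 h post-dose; bidirectional curve fitting with DMSO as baseline.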
# [2] = ATG_E_Box_CIS: Attagene CIS-FACTORIAL HepG2 Assay for human Enhancer Box (E-box) (AID 2282936); conditions: HepG2 E-box cis-reporter transcription, actives raise or lower the signal
# How it was run: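 First, HepG2 cells receive multiple cis-regulated reporter constructs by transient transfection. Next, chemicals are applied for 24 h. Finally, reporter mRNA is quantified via RT-PCR and capillary electrophoresis, with DMSO as baseline.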
# [3] = ATG_M_61_CIS: Attagene CIS-FACTORIAL HepG2 Assay for M61 Transcription Factor (Internal Marker) (AID 2282937); conditions: HepG2 Attagene CIS-FACTORIAL M61 internal marker reporter; actives raise or lower the signal
# How it was run: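 HepG2 cells transiently transfected with multiplexed cis-promoter reporter units reporting endogenous transcription factor activity, measured 24 h after dosing. Reporter mRNA quantified by RT-PCR and capillary electrophoresis; bidirectional fit against DMSO baseline.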
# [4] = ATG_M_19_CIS: Attagene CIS-FACTORIAL HepG2 Assay for M19 Transcription Factor (Internal Marker) (AID 2282939); conditions: HepG2 Attagene CIS-FACTORIAL M19 internal marker reporter; actives raise or lower the signal
# How it was run: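 Signals come from fluorescence of labelled reporter-specific PCR fragments resolved by capillary electrophoresis, following 24 h treatment of HepG2 cells transfected with cis-promoter reporter units; activity was fitted in both directions relative to DMSO.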
# [5] = ATG_Ets_CIS: Attagene CIS-FACTORIAL HepG2 Assay for human Erythroblast Transformation Specific (ETS) (AID 2282941); conditions: HepG2 ETS cis-reporter transcription, actives raise or lower the signal
# How it was run: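 HepG2 cells transiently transfected with cis-promoter reporter transcription units were dosed for 24 h; reporter mRNA was measured by RT-PCR, 6-FAM primer extension, HpaI digestion and capillary electrophoresis, with bidirectional fitting against DMSO baseline.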
# [6] = molecular target: Hepatocyte nuclear factor 3-beta (Homo sapiens) (UniProt Q9Y261); assay: ATG_FoxA2_CIS: Attagene CIS-FACTORIAL HepG2 Assay for human Forkhead box A2 (FOXA2) (AID 2282942); conditions: HepG2 cis-reporter transcription factor activity, 24 h; actives raise or lower the signal
# How it was run: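 HepG2 transiently transfected with a multiplexed cis-promoter reporter library read endogenous FOXA2 activity. After 24 h compound exposure, reporter mRNA was quantified by RT-PCR, HpaI digestion and capillary electrophoresis. Bidirectional fit against DMSO.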
# [7] = ATG_FoxO_CIS: Attagene CIS-FACTORIAL HepG2 Assay for human Forkhead box O (FoxO) (AID 2282943); conditions: HepG2 Attagene cis-reporter, FoxO element, mRNA; actives raise or lower the signal
# How it was run: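 HepG2 cells transiently transfected with cis-element-driven reporter units report endogenous FoxO activity. After 24 h chemical exposure, reporter mRNA quantified by RT-PCR, fluorescent labeling, HpaI digestion and capillary electrophoresis; bidirectional fit versus DMSO.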
# [8] = ATG_GATA_CIS: Attagene CIS-FACTORIAL HepG2 Assay for human GATA Binding Protein (AID 2282944); conditions: HepG2 GATA cis-element reporter, Attagene multiplex mRNA; actives raise or lower the signal
# How it was run: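 After transfecting HepG2 cells with multiple cis-regulated reporter units, chemicals are dosed for 24 h; isolated RNA undergoes RT-PCR and fluorescent labeling before capillary electrophoresis, with activity expressed against DMSO.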
# [9] = ATG_GLI_CIS: Attagene CIS-FACTORIAL HepG2 Assay for human Zinc Finger Protein GLI1 (AID 2282945); conditions: HepG2, Attagene cis-factorial reporter mRNA, GLI element; actives raise or lower the signal
# How it was run: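 Transiently transfected HepG2 cells report endogenous transcription factor activity via cis-element-driven reporter units. After 24 h compound exposure, reporter mRNA was measured by RT-PCR with capillary electrophoresis; bidirectional fitting against DMSO baseline.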
# [10] = molecular target: Bile acid receptor (Homo sapiens) (UniProt Q96RI1); assay: ATG_IR1_CIS: Attagene CIS-FACTORIAL HepG2 Assay for human Nuclear Receptor Subfamily 1 Group H Member 4 (NR1H4), IR1 submotif (AID 2282946); conditions: IR1 reporter transcription, actives raise or lower the signal
# How it was run: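 HepG2 cells transiently transfected with multiple cis-promoter-driven reporter units to measure endogenous transcription factor activity; 24 h exposure. Reporter mRNA read by RT-PCR, FAM labelling, HpaI digestion and capillary electrophoresis. Bidirectional fit versus DMSO.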
# [11] = ATG_M_32_CIS: Attagene CIS-FACTORIAL HepG2 Assay for M32 Transcription Factor (Internal Marker) (AID 2282949); conditions: HepG2 Attagene cis-factorial M32 reporter, mRNA; actives raise or lower the signal;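 also: background control marker of the multiplexed CIS panel rather than a real target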
# How it was run: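 Following 24 h chemical exposure of HepG2 cells transiently expressing cis-promoter reporter constructs, reporter transcript levels were determined by RT-PCR with fluorescent labelling and capillary electrophoresis, then fitted bidirectionally against DMSO.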
# [12] = ATG_M_06_CIS: Attagene CIS-FACTORIAL HepG2 Assay for M06 Transcription Factor (Internal Marker) (AID 2282950); conditions: HepG2 Attagene CIS-FACTORIAL M06 internal marker reporter; actives raise or lower the signal
# How it was run: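 HepG2 liver cells, 24 h exposure. Reporter transcripts from transfected cis-element constructs quantified by RT-PCR/capillary electrophoresis fluorescence. Bidirectional curve fit against DMSO.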
# [13] = molecular target: Hypoxia-inducible factor 1-alpha (Homo sapiens) (UniProt Q16665); assay: ATG_HIF1a_CIS: Attagene CIS-FACTORIAL HepG2 Assay for human Hypoxia Inducible Factor 1 (HIF1A) (AID 2282951); conditions: HepG2 Attagene cis-factorial HIF1a reporter transcription; actives raise or lower the signal
# How it was run: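 HepG2 cells transiently transfected with multiple cis-regulated reporter transcription units measure endogenous transcription factor activity. After 24 h exposure, reporter mRNA is quantified by RT-PCR with 6-FAM labelling, HpaI digestion and capillary electrophoresis. Bidirectional fitting against DMSO.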
# [14] = molecular target: Hepatocyte nuclear factor 6 (Homo sapiens) (UniProt Q9UBC0); assay: ATG_HNF6_CIS: Attagene CIS-FACTORIAL HepG2 Assay for human Hepatocyte Nuclear Factor 6 (HNF6) (AID 2282952); conditions: HepG2 Attagene cis-factorial HNF6 reporter transcription; actives raise or lower the signal
# How it was run: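 Transiently transfected HepG2 cells expressing cis-regulated reporter transcription units were exposed to chemical for 24 h in a 24-well format. Reporter transcript abundance was determined by fluorescence capillary electrophoresis.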
# [15] = molecular target: Heat shock factor protein 1 (Homo sapiens) (UniProt Q00613); assay: ATG_HSE_CIS: Attagene CIS-FACTORIAL HepG2 Assay for human Heat Shock Transcription Factor 1 (HSE) (AID 2282953); conditions: HepG2 HSE cis-reporter, Attagene RNA transcription; actives raise or lower the signal
# How it was run: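 Endogenous transcription factor activity captured via cis-promoter reporter units transfected into HepG2; treatment lasted 24 h. Fluorescence intensity of reporter fragments analysed with bidirectional curve fitting, DMSO baseline.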
# [16] = ATG_MRE_CIS: Attagene CIS-FACTORIAL HepG2 Assay for human Metal Responsive Element (MRE) (AID 2282954); conditions: HepG2 MRE cis-reporter transcription, Attagene multiplex; actives raise or lower the signal
# How it was run: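 Fluorescent reporter fragments separated by capillary electrophoresis give mRNA induction for the MRE unit after 24 h treatment of transfected HepG2 cells. Endogenous transcription-factor activity is read; DMSO serves as negative control and baseline.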
# [17] = ATG_EGR_CIS: Attagene CIS-FACTORIAL HepG2 Assay for human Early Growth Response 1 (EGR1) (AID 2282938); conditions: HepG2 Attagene CIS-FACTORIAL EGR reporter mRNA; actives raise or lower the signal
# How it was run: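 HepG2 cells transiently transfected with cis-element-driven multiplexed reporter units, dosed for 24 h. EGR1-element reporter mRNA quantified by RT-PCR, 6-FAM labelling, HpaI digestion and capillary electrophoresis; bidirectional fit versus DMSO.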
# [18] = ATG_ERE_CIS: Attagene CIS-FACTORIAL HepG2 Assay for Estrogen Response Element (ERE) (AID 2282940); conditions: HepG2 ERE cis-reporter, Attagene RNA transcript; actives raise or lower the signal
# How it was run: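 Fluorescence of capillary-separated, FAM-labelled reporter cDNA fragments indicates reporter mRNA levels in HepG2 cells exposed to chemicals for 24 h. Transient transfection with cis-regulated units; data fitted in both directions against DMSO.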
# [19] = ATG_ISRE_CIS: Attagene CIS-FACTORIAL HepG2 Assay for human Interferon Regulatory Factor 1 (IRF1) binding to an Interferon-Stimulated Response Element (ISRE) (AID 2282948); conditions: HepG2 ISRE cis-reporter (Attagene), mRNA transcription readout; actives raise or lower the signal
# How it was run: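 HepG2 cells transiently transfected with multiplexed cis-promoter reporter units; after 24 h compound exposure, reporter mRNA quantified by RT-PCR, FAM labelling, HpaI digestion and capillary electrophoresis. Bidirectional fit versus DMSO baseline.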
# Sequence of Heat shock factor protein 1 (Homo sapiens) (Q00613 whole entry, looked up, the tested form may be a part): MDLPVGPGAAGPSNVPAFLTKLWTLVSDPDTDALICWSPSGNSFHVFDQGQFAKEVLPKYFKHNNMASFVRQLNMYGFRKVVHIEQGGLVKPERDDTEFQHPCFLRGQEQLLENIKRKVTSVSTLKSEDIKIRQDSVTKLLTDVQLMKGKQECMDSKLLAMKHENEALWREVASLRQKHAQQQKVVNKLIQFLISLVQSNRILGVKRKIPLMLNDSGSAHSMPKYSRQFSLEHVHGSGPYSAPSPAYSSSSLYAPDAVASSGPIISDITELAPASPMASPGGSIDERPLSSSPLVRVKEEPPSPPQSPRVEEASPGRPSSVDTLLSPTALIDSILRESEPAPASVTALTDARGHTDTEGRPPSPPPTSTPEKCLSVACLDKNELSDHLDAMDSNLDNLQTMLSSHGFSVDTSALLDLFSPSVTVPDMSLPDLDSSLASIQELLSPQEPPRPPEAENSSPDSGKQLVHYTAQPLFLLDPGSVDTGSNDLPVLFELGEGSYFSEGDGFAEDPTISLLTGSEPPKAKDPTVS
# Sequence of Hepatocyte nuclear factor 6 (Homo sapiens) (Q9UBC0 whole entry, looked up): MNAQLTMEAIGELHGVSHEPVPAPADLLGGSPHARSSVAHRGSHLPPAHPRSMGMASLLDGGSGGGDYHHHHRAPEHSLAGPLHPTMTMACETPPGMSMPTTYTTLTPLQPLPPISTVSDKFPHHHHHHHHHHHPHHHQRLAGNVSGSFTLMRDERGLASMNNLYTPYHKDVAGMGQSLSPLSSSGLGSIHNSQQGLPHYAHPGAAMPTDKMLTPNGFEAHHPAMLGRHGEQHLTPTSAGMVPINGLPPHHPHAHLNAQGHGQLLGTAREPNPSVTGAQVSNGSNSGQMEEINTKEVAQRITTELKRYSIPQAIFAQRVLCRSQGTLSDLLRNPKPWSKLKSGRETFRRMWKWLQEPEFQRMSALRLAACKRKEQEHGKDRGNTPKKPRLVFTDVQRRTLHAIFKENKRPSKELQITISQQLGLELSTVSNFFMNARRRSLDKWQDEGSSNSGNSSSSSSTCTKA
# Sequence of Transcription factor E2F1 (Homo sapiens) (Q01094 whole entry, looked up): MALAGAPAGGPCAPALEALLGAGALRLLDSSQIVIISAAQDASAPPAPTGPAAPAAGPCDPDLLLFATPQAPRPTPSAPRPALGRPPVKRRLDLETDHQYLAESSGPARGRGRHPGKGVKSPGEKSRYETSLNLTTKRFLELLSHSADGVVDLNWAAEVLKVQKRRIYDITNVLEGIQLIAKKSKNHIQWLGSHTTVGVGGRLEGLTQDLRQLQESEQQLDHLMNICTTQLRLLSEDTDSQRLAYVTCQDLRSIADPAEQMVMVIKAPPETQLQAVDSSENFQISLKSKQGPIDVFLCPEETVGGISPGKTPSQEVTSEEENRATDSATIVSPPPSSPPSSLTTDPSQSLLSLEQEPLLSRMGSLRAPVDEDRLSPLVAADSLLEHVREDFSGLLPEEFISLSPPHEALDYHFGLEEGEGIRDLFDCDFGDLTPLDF
# Sequence of Hypoxia-inducible factor 1-alpha (Homo sapiens) (Q16665 whole entry, looked up): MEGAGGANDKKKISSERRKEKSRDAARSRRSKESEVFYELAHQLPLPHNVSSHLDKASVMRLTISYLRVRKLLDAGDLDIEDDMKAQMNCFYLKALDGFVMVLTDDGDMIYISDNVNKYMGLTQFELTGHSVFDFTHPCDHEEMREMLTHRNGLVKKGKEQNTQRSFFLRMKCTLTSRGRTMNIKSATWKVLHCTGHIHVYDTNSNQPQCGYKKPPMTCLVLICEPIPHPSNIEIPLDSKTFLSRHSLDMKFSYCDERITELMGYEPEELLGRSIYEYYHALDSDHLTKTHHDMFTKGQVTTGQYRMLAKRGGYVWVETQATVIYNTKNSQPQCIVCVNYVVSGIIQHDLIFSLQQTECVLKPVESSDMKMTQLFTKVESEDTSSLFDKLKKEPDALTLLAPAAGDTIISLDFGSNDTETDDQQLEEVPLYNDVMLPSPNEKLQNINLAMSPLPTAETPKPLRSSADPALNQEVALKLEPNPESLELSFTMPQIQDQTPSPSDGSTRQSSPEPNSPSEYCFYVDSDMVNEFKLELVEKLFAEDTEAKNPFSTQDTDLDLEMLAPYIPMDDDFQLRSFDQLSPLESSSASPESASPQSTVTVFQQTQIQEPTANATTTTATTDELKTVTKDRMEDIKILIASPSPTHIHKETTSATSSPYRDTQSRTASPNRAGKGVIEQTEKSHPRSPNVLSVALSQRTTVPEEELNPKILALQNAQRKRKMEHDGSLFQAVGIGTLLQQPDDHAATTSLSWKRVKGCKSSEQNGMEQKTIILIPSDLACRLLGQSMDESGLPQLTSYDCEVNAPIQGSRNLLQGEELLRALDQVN
# Sequence of Hepatocyte nuclear factor 3-beta (Homo sapiens) (Q9Y261 whole entry, looked up): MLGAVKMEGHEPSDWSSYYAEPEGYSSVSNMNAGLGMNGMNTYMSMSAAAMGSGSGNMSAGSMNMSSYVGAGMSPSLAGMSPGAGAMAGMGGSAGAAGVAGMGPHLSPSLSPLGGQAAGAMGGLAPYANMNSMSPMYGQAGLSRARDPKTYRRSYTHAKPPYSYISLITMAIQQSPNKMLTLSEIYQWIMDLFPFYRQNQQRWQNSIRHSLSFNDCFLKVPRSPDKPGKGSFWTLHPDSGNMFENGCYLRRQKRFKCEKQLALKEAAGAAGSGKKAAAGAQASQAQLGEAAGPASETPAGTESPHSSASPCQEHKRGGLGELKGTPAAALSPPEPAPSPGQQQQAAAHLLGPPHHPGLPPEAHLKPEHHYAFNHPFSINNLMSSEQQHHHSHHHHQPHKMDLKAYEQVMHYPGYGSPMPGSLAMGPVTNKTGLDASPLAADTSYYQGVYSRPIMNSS
# Sequence of Bile acid receptor (Homo sapiens) (Q96RI1 whole entry, looked up): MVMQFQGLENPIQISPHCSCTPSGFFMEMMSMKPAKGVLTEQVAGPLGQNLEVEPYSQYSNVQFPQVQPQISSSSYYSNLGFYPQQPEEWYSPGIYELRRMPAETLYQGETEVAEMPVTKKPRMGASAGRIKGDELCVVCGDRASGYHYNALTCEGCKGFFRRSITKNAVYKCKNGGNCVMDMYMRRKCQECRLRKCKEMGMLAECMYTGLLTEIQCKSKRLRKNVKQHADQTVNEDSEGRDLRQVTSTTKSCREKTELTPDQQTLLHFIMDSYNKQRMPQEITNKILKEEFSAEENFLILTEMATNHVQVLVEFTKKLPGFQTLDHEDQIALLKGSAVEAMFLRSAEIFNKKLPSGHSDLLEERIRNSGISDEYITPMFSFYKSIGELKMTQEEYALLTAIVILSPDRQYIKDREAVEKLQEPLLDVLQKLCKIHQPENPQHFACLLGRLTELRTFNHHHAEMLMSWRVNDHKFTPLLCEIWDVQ
compound,measurement,setting,value
C=CC(O)CCCCC (centres undefined),outcome,[1],inactive
same,outcome,[2],inactive
same,outcome,[3],inactive
same,outcome,[4],inactive
same,outcome,[5],inactive
same,outcome,[6],inactive
same,AC50,[7],100 µM (active)
same,outcome,[8],inactive
same,outcome,[9],inactive
same,outcome,[10],inactive
same,outcome,[11],inactive
same,outcome,[12],inactive
same,AC50,[13],26.9 µM (active)
same,outcome,[14],inactive
same,outcome,[15],inactive
same,outcome,[16],inactive
CN1CCc2cccc3c2[C@H]1Cc1ccc(O)c(O)c1-3,outcome,[1],inactive
same,outcome,[3],inactive
same,outcome,[17],inactive
same,outcome,[4],inactive
same,AC50,[18],386 nM (active)
same,outcome,[5],inactive
same,outcome,[6],inactive
same,outcome,[7],inactive
same,outcome,[8],inactive
same,outcome,[9],inactive
same,outcome,[10],inactive
same,outcome,[11],inactive
same,outcome,[14],inactive
same,outcome,[15],inactive
same,outcome,[16],inactive
CCCCCCCCOC(=O)c1ccc(O)cc1,outcome,[1],inactive
same,outcome,[2],inactive
same,outcome,[3],inactive
same,outcome,[4],inactive
same,AC50,[18],5120 nM (active)
same,outcome,[5],inactive
same,outcome,[6],inactive
same,outcome,[7],inactive
same,outcome,[8],inactive
same,outcome,[9],inactive
same,outcome,[19],inactive
same,outcome,[11],inactive
same,outcome,[12],inactive
same,outcome,[13],inactive
same,outcome,[14],inactive
same,outcome,[15],inactive
same,outcome,[16],inactive
COC(=O)C(C)Oc1ccc(Oc2ncc(C(F)(F)F)cc2Cl)cc1 (centres undefined),outcome,[1],inactive
same,AC50,[2],180 µM (active)
same,outcome,[3],inactive
same,AC50,[17],76.1 µM (active)
same,outcome,[5],inactive
same,outcome,[6],inactive
same,outcome,[7],inactive
same,outcome,[8],inactive
same,outcome,[9],inactive
same,outcome,[12],inactive
same,outcome,[13],inactive
same,outcome,[14],inactive
same,outcome,[15],inactive
same,AC50,[16],100 µM (active)
CCC(CC)CO,outcome,[1],inactive
same,outcome,[2],inactive
same,outcome,[3],inactive
same,outcome,[4],inactive
same,outcome,[18],inactive
same,outcome,[5],inactive
same,outcome,[6],inactive
same,outcome,[7],inactive
same,outcome,[8],inactive
same,outcome,[9],inactive
same,outcome,[19],inactive
same,outcome,[11],inactive
same,outcome,[12],inactive
same,outcome,[13],inactive
same,outcome,[14],inactive
same,outcome,[15],inactive
same,outcome,[16],inactive
